HT1080NT lethal – kills 2HG-producing HT-1080-NT fibrosarcoma cells | Potency, µM (highest dose often 46.1 µM), inactives show at the top dose activity, negative = less viability, usual class: cytotoxic | 1.6% of 360,000 active | HT-1080-NT fibrosarcoma viability, CellTiter-Glo ATP luminescence, 48 h;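 note: NT is the 2HG producing partner of a matched IDH1 knockdown line; potency is the fitted concentration of half-maximal effect; 0% = DMSO-treated cells and -100% = media-only wells without cells; nearly all actives have a fitted effect of over 55% in size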
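A 48-hour cytotoxicity screen used HT-1080-NT cells plated 2 hours before compound delivery. ATP-based CellTiter-Glo luminescence measured viability, normalized to DMSO and no-cell controls.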
IL-1B inflam inh – inhibitors of inflammasome signaling (IL-1 beta secretion); activity change, % at 57.5 µM; 4.7% of 360,000 active; THP-1 LPS/ATP IL-1B secretion, AlphaLISA, 16 h; stronger effect = lower value; in the data active = activity change below about -50%; inconclusive = mostly about -30% to -49%
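Secreted IL-1B measured by AlphaLISA bead assay after 16 h compound exposure of THP-1 cells; compounds (final up to 57.5 uM) added 1 h before LPS (250 ng/mL) and ATP (1.25 mM) stimulation; lower signal means less secretion.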
TDP1 cell CPT – growth inhibition of DT40 Tdp1-/-;hTDP1 cells with camptothecin (screen for TDP1 inhibitors); chicken DT40 Tdp1-/-;hTDP1 cells + 20 nM CPT, ATP luminescence, 48 h; Potency, µM (titrated, usually from 46.2 µM), for the others: top-dose activity change, negative = growth inhibition, most hits filed as inhibitors; 12% of 420,000 active; note: potency is the fitted concentration of half-maximal effect; nearly all actives have a fitted effect of over 55% in size
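Cell growth measured by CellTiter-Glo luminescence after a minimum 48 h, 37 C compound exposure with 20 nM CPT in Tdp1-knockout DT40 cells stably expressing hTDP1, seeded 400/well; qHTS titration format.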
HT1080 IDH1KD tx – HT-1080 IDH1 knockdown cell toxicity (counter line) | HT-1080 IDH1 knockdown viability, ATP luminescence, 48 h | Potency, µM (top dose mostly 46.1 µM), for inactives: top-dose activity, negative = toxicity, usual class: cytotoxic | 2% of 360,000 active;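 note: potency is the fitted concentration of half-maximal effect; 0% = DMSO wells and -100% = cell-free medium wells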
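After a 2 h attachment period, IDH1KD HT-1080 cells took pin-transferred compound for 48 h at 37 °C; ATP-based luminescence after 10 min room-temperature reagent incubation reported viability.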
DT40 TDP1 no CPT – qHTS for Inhibitors of human tyrosyl-DNA phosphodiesterase 1 (TDP1): qHTS in cells in absence of CPT | DT40 Tdp1-/- hTDP1 cells, no CPT, ATP luminescence, 48 h | Potency, µM (titrated, usually from 46.2 µM), without a hit: at the highest dose activity change, negative = growth inhibition, actives largely listed as inhibitors | 15% of 420,000 active | AID 686978, 2013; note: potency is the fitted concentration of half-maximal effect; nearly all actives have a fitted effect of over 55% in size
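No-CPT arm: Tdp1-/-;hTDP1 DT40 cells (400/well) plus compounds, incubated ≥48 hr at 37 °C. Readout CellTiter-Glo luminescence.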
Starred values were filed as active, the others as inactive; ? = inconclusive; . = no result given; [ ] = dose if it differs, or a comment. A selection: hits, their analogues and other compounds. The true share with any hit is near 19%. Unless noted, calls come from the whole dose curve; as a rule, active = well fitted curve in the direction sought with a large enough effect; inconclusive = small, poorly fitted or top-dose-only effect, or another doubt; inactive = no such curve, though single readings can be large; an effect the other way counts as inactive or inconclusive. Unless noted, % is set by controls: 0 for no effect and ±100 for the full control effect.

SMILES | HT1080NT lethal | IL-1B inflam inh | TDP1 cell CPT | HT1080 IDH1KD tx | DT40 TDP1 no CPT
CN(C)C(=O)Oc1ccnc2cc(Cl)ccc12 | -1% | -73* | 7% | 10% | ?
NC(=O)c1cc(N2CC2)c([N+](=O)[O-])cc1[N+](=O)[O-] | 0% | -5 | 0.15µM* | -10% | 0.037µM*
CCC(=NCc1ccco1)c1c(O)n(-c2ccc(Cl)cc2)c(=O)[nH]c1=O | 1% | -3 | -3% | 3% | -24%
COC(=O)C(O)(c1ccc(NC(=S)NC(=O)c2ccc(Cl)cc2Cl)c(C)c1)C(F)(F)F (centres undefined) | ? | -21 | ? | ? | 21µM*
COC(=O)C1=C(c2ccccc2OCc2ccccc2)C[C@@H]2CC[C@H]1N2C(=O)NCCOc1ccc(OC)cc1 | -4% | 0 | ? | -6% | ?
O=[N+]([O-])c1c2ccccc2cc2ccccc12 | -5% | ? | 14% | -1% | ?
COC(=O)C12CCc3cc(OC)ccc3C1=CC(=O)C2 (centres undefined) | -3% | -1 | 11% | 0% | ?
O=c1ccc2cc(OC3OC(CO)C(O)C(O)C3O)c(O)cc2o1 (centres undefined) | . | . | ? | . | -2%
O=C1NCc2c1c1c3ccccc3[nH]c1c1[nH]c3ccccc3c21 | . | . | 3.2µM* | . | 2.8µM*
C#C[C@@]1(O)CCC2C3CCC4=C/C(=N/OCC(=O)NC(C(=O)NC(CC(C)C)C(=O)O)C(C)C)CC[C@]4(C)C3CC[C@@]21C (some centres undefined) | -2% | 36 | -10% | -2% | 21%
O=S(=O)(O)C(F)(F)C(F)(F)C(F)(F)C(F)(F)C(F)(F)C(F)(F)C(F)(F)C(F)(F)F | . | . | -21%[92.5 µM] | . | ?
CC(C)CCn1c(N)c(C(=O)OCC2CCCO2)c2nc3ccccc3nc21 (centres undefined) | ? | -21 | ? | 21µM* | ?
CC(=O)OC(C)(C)/C=C/C(=O)C(C)(O)C1[C@H](O)C[C@@]2(C)C3CC=C4C(CC[C@@H](O)C4(C)C)[C@]3(CO)C(=O)C[C@]12C (some centres undefined) | 0.1µM* | -98* | 0.018µM* | 0.033µM* | 0.01µM*
C[C@@H](N)Cn1ccc2cc(F)c(Cl)cc21 | . | . | -23% | . | ?
O=C(CN1CCN(c2ccccc2)CC1)Nc1ccccc1C(=O)NCCc1ccccc1 | -11% | -24 | ? | -13% | ?
CCOP(=O)(CCP(=O)(OCC)OCC)OCC.C[CH2][Sn]([Cl])([Cl])[CH2]C | ? | -100* | 0.73µM* | 4.6µM* | 0.82µM*
Oc1ccc2c3c1O[C@H]1[C@@H](O)C=C[C@H]4[C@H](C2)NCC[C@@]341 | . | . | 5% | . | 14%
CCOc1ccc(CN(CCc2ccc3c(c2)OCO3)Cc2cccc(C)c2)cc1 | . | . | 16µM* | . | 13µM*
O=C(c1ccc(C(F)(F)F)cc1)C1CCCN(Cc2ccncc2)C1 (centres undefined) | -25% | -22 | 10µM* | -25% | 10µM*
Cc1ccc(-n2c(O)c(C=Nc3ccc(S(N)(=O)=O)cc3)c(=O)[nH]c2=O)cc1 | 26% | 15 | -8% | 19% | 3%
CN1CC[C@@]2(C)c3cc(O)ccc3N(C)C12 (some centres undefined) | . | . | 4µM* | . | ?
COC(=O)[C@H]1[C@@H](OC(=O)c2ccccc2)C[C@@H]2CC[C@H]1N2C | . | . | ? | . | -10%[92.5 µM]
COc1ccccc1NC(=O)Cn1c(=O)n(-c2cccc(Cl)c2)c(=O)c2sc3ccccc3c21 | . | . | 13µM* | . | 6.5µM*
O=C(Cn1c(=O)nc(-c2ccccc2)c2cc(Cl)ccc21)NCc1ccccc1 | . | . | 7.3µM* | . | 16µM*
C[C@]12CCC3[C@@H](CC[C@H]4C[C@@H](O)CC[C@]34C)C1CCC2=O (some centres undefined) | -9% | 74 | ? | -6% | ?
SMILES | HT1080NT lethal | IL-1B inflam inh | TDP1 cell CPT | HT1080 IDH1KD tx | DT40 TDP1 no CPT
CCOP(=O)(OCC)/C(C#N)=C/c1ccoc1 | 13% | 0 | -3% | 1% | 0%
CC[C@H](C)[C@H](NC(=O)[C@@H]1CCCN1C(=O)[C@H](CCC(=O)O)NC(=O)[C@@H](NC(=O)[C@H](Cc1ccccc1)NC(=O)[C@@H]1CCCN1C(=O)[C@@H](N)Cc1ccc(O)cc1)C(C)C)C(=O)O | . | . | -1%[4.12 µM] | . | 5%[4.12 µM]
COc1ccc(-n2nnnc2C(c2ccccc2OC(F)(F)F)N2CCC(n3c(=O)[nH]c4ccccc43)CC2)cc1 (centres undefined) | ? | . | 21µM* | ? | 18µM*
CN1C(=O)C(=Cc2ccccc2OCCOc2ccc([N+](=O)[O-])cc2)C(=O)N(C)C1=O | ? | 3 | ? | ? | 23µM*
C=CC1CN2CCC1CC2C(O)c1ccnc2ccccc12 (centres undefined) | -1% | -11 | ? | 1% | ?
Cc1cccc(N2CCN(CCc3ccccc3)CC2)c1C | 0% | -15 | ? | 9% | ?
COc1cc([C@@H]2c3cc4c(cc3[C@@H](OC)[C@H]3COC(=O)[C@H]23)OCO4)cc(OC)c1O | ? | 71 | 1.2µM* | ? | 1.3µM*
Cc1ccc2c(c1)[C@]13CCCC[C@@H]1[C@H](C2)N(C)CC3 | . | . | -4% | . | -20%
C=CCN=C=S | . | . | -6% | . | -9%
CCOC(=O)C1CCCN(c2ccc([N+](=O)[O-])c3nonc23)C1 (centres undefined) | -7% | -5 | ? | -3% | ?
CN(C)c1ncc(C2=C(Cl)C(=O)C(N3CCCC3)=C(Cl)C2=O)s1 | ? | -104* | 0.92µM* | 8.9µM* | 1.2µM*
COc1ccc(C(=O)Cn2c(NCCCl)nc3ccccc32)cc1 | -12% | -2 | 21µM* | -2% | -26%
c1ccc2c(c1)-c1cccc3cccc-2c13 | 1% | -15 | -14% | 6% | -19%
Clc1ccc2c(c1)CCc1cccnc1C2=C1CCNCC1 | . | . | 6.5µM* | . | 7.3µM*
COc1ccc(S(=O)(=O)N2CCN(C(=O)c3ccc(COc4ccccc4)o3)CC2)cc1 | -17% | -14 | ? | -14% | ?
COc1ccc(C2/C=C\CN(C(=O)Oc3ccccc3)CC(=O)N2Cc2ccc(F)cc2)cc1 (centres undefined) | -3% | 40 | 21µM* | -1% | ?
CCCCC[C@@H]1CCCCC[C@@H](O)C[C@@H](O)[C@H](O)/C=C/C(=O)O1 | -22% | -66* | -25% | 0% | ?
